The source made the active and inactive calls. How the source made its calls: active means hit-call score of the fitted dose curve at least 0.9, where 1 is the maximum; inactive means score below 0.9.

The source of these data is PubChem BioAssay (EPA / NIEHS).

Read-out in this experiment: Collagen I, COL1A1 (gene 1277)
The experiment is described as follows: BSK_hDFCGF_CollagenI: BioMAP Diversity Plus: hDFCGF Assay for Collagen I Biomarker Activity (AID 2284250). The settings on record: primary human foreskin fibroblasts. As for the experimental part: BSK_hDFCGF is a cell-based, multiplexed-readout assay that uses foreskin fibroblast, a human skin primary cell, with measurements taken at 24 hours after chemical dosing in a 96-well plate.BSK_hDFCGF_CollagenI is an assay component measured in the BSK_hDFCGF assay. It measures Collagen I antibody related to regulation of gene protein expression using ELISA technology.Data from the assay component BSK_hDFCGF_CollagenI was analyzed at the endpoint, BSK_hDFCGF_CollagenI, in the positive analysis fitting direction relative to DMSO as the negative control and baseline of activity. Using a type of binding reporter, gain or loss-of-signal activity can be used to understand protein changes. To generalize the intended target to other relatable targets, this assay endpoint is annotated to the 'cell adhesion molecules' intended target family, where the subfamily is 'collagen'.
The levels of cell surface (or secreted, indicated by the prefix "s") biomarker endpoints were measured by ELISA. Overt cytotoxicity to cells in confluent adherent cultures (all systems other than the BT system) was assessed by measuring total protein levels using sulforhodamine B (SRB) staining in parallel cultures at the time of biomarker measurements, indicated as SRB endpoints. For proliferation assays for adherent cell types, individual cell types are cultured at sub-confluence and relative cell numbers quantified by SRB staining at time points optimized for each system (48 h: 3C and CASM3C systems; 72 h: BT and HDF3CGF systems; 96 h: SAg system). SRB was performed by staining cells with 0.1% SRB after fixation with 10% TCA and reading wells at 560 nm.Viability and proliferation of PBMC (T cells) was quantified by Alamar Blue reduction for the SAg and BT systems. For PBMC viability (referred to as PBMC Cytotoxicity within the assay endpoint names), cells were plated (75,000/well in a 96-well plate) and then chemical samples added for 1 h before addition of activators, SEB and TSST-1 (20 ng/mL final concentration each). Cells were incubated for 90 h. Then, Alamar Blue (20 uL/well) (Invitrogen, Cat DAL1100) was added for 6 h, and the plates were read with a fluorescence microplate reader at 546/580 nm (excitation/emission). For PBMC proliferation, cells were plated and activated as above but incubated for only 16 h prior to addition of Alamar Blue. Plates were read after 6 h.
In the case of `C=C(C)C(=O)OCC(F)(F)C(F)(F)C(F)(F)C(F)F`, the outcome was inactive. With `C=CC(=O)OCC(F)(F)C(F)(F)C(F)(F)C(F)(F)C(F)(F)C(F)(F)C(F)(F)C(F)F`, the result was inactive. Then `O=C(Cl)C(F)(F)C(F)(F)C(F)(F)C(F)(F)C(F)(F)C(F)(F)C(F)(F)F`, with “inactive”; and `O=C(O)C(F)(F)C(F)(F)C(F)(F)C(F)(F)C(F)(F)C(F)(F)C(F)F`, with “inactive”; and `NC(=O)C(F)(F)C(F)(F)C(F)(F)C(F)F`, with “inactive”. With `OCC(F)(F)C(F)(F)C(F)(F)C(F)(F)C(F)(F)C(F)(F)CO`, the outcome was inactive.

For `O=C(Cl)C(F)(F)C(F)(F)C(F)(F)C(F)(F)C(F)(F)C(F)(F)F`, the result was inactive. Then `CCN(CCO)S(=O)(=O)C(F)(F)C(F)(F)C(F)(F)C(F)(F)C(F)(F)C(F)(F)C(F)(F)C(F)(F)F`, with “inactive”; and `O=C(F)C1(F)C(F)(F)C(F)(F)C(F)(F)C(F)(F)C1(F)F`, with “inactive”. Turning to `CO[Si](C)(CCC(F)(F)C(F)(F)C(F)(F)C(F)(F)C(F)(F)C(F)(F)F)OC`, the outcome was inactive. Turning to `C=CC(=O)OCC(F)(F)C(F)(F)C(F)(F)COC(=O)C=C`, the outcome was inactive. On to `O=C(O)C(F)(F)OC(F)(F)C(F)(F)OC(F)(F)C(F)(F)OC(F)(F)F`, for which the outcome was inactive.

`O=C(O)C(F)(F)C(F)(F)C(F)(F)OC(F)(F)F`: the outcome was inactive. `O=S(=O)(O)CCC(F)(F)C(F)(F)C(F)(F)C(F)(F)C(F)(F)C(F)(F)C(F)(F)C(F)(F)F`: the outcome was inactive. Next, `CN(C(=O)C(F)(F)C(F)(F)C(F)(F)F)[Si](C)(C)C`: “inactive”. Regarding `OCC(F)(F)C(F)(F)C(F)(F)CO`, the result was inactive. With `NC(=O)C(F)(F)C(F)(F)C(F)(F)F`, the result was inactive. Next, `O=S(=O)(Cl)C(F)(F)C(F)(F)C(F)(F)C(F)(F)C(F)(F)C(F)(F)C(F)(F)C(F)(F)F`: “inactive”.

With `FC(F)(F)C(F)(F)C(F)(F)C(F)(F)C(F)(F)C(F)(F)C(F)(F)CCI`, the outcome was inactive.

On to `FC(F)(F)C(F)(F)C(F)(F)C(F)(F)C(F)(F)C(F)(F)CC[Si](Cl)(Cl)Cl`, for which the result was inactive. In the case of `OC(O)C(F)(F)C(F)(F)F`, the outcome was inactive. Next, `NC(O)(C(F)(F)F)C(F)(F)F`: “inactive”; `O=S(=O)(OCC(F)(F)F)C(F)(F)C(F)(F)C(F)(F)C(F)(F)F`: “inactive”. On to `COC(F)(C(F)F)C(F)(F)F` (stereo not given), for which the outcome was inactive. Turning to `NCC(F)(F)C(F)(F)C(F)(F)C(F)(F)C(F)(F)C(F)(F)C(F)(F)C(F)(F)F`, the outcome was inactive. With `OCCCC(F)(F)C(F)(F)C(F)(F)C(F)(F)C(F)(F)C(F)(F)C(F)(F)C(F)(F)F`, the result was inactive. In the case of `O=C(O)CCC(F)(F)C(F)(F)C(F)(F)F`, the outcome was inactive. Consider `OCC(O)CC(F)(F)C(F)(F)C(F)(F)C(F)(F)F` (stereo not given), for which the outcome was inactive. Regarding `OCC(F)(F)C(F)(F)C(F)(F)C(F)(F)C(F)(F)C(F)(F)C(F)(F)C(F)(F)CO`, the outcome was inactive. Consider `FC(F)(F)C(F)(F)C(F)(F)CC1CO1` (stereo not given), for which the result was inactive. On to `NC(=O)C(F)(F)C(F)(F)C(F)(F)C(F)(F)C(F)(F)C(F)(F)C(F)(F)F`, for which the result was inactive. Next, `CNS(=O)(=O)C(F)(F)C(F)(F)C(F)(F)C(F)(F)C(F)(F)C(F)(F)C(F)(F)C(F)(F)F`: “inactive”; `O=C(O)C(F)(F)C(F)(F)C(F)(F)C(=O)O`: “inactive”; `NCC(F)(F)C(F)(F)C(F)(F)C(F)(F)C(F)(F)C(F)(F)F`: “inactive”.

In the case of `NC(=O)C(F)(F)C(F)(F)C(F)(F)C(F)(F)C(N)=O`, the result was inactive. Turning to `CCOC(=O)CC(=O)C(F)(F)C(F)(F)F`, the result was inactive. Take `C[Si](Cl)(Cl)CCC(F)(F)C(F)(F)C(F)(F)C(F)(F)C(F)(F)C(F)(F)F`: the result was inactive.

Regarding `O=C(O)C(F)(F)C(F)(F)C(F)(F)OC(F)(C(F)(F)F)C(F)(F)F`, the outcome was inactive. For `C=CC(=O)OCCC(F)(F)C(F)(F)C(F)(F)C(F)(F)F`, the outcome was inactive.

`CCN=C1C=CC(=C(c2ccc(N(CC)CC)cc2)c2ccc(N(CC)CC)cc2)c2ccccc21`: the outcome was inactive.
